Values without a mark were called inactive. Activity calls are given as the source filed them. Calls follow the shape of the dose curve; as a rule, active = well fitted activation curve with a large enough effect; inconclusive = small, poorly fitted or top-dose-only effect; inactive = no such curve, though single readings can be large or run the other way.
Potency is read from the fitted curve at half-maximal effect.

The assay can be described thus: Confirmatory qHTS for Identification of Small Molecule Activators of Huntingtin-Antisense Promoter Activity. The settings on record: HEK293 HTT-AS promoter firefly luciferase reporter, 24 h; series mostly up to 57.5 µM; activity change, positive = activation: at the top concentration. Put shortly: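 Plated reporter HEK293 cells (24 h) received library compounds at up to 57.5 uM final or 50 uM PTC124, incubated 24 h at 37C; firefly luciferase luminescence was then recorded with Dual-Glo reagent.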
A general note: Quantitative high-throughput screening tests each substance at several concentrations.
Turning to `Cn1cnc(S(=O)(=O)N2CCC(C(=O)Nc3ccc(Cl)c(C(F)(F)F)c3)CC2)c1`, the “activity change, positive = activation” value is -54.1%.
Still for that read-out and setting: the figure for `O=C(NCc1cccc(Cl)c1)C1CCCN(c2nn3cc(-c4ccc(F)cc4)nc3s2)C1` (centres undefined) is -56.7%.
`COc1ccc(-n2c(/C=C/c3cccc4ccccc34)nc3ccccc3c2=O)cc1Cl`: the “activity change, positive = activation” value is -15.7%.
On the same count and under the same terms, the figure for `Cc1ccc(Cl)cc1N1CCN(C(=O)CCS(=O)(=O)c2ccc3c(c2)oc(=O)n3C)CC1` is -41.9%.
The same measure, in the same setting: the figure for `CCOc1ccc(CCNC(=O)c2cccc(-n3c(C)nc4cccnc43)c2)cc1` is -25.8%.
As to `COc1ccccc1CNC(=O)c1ccc(N2CCCC2)c(NC(=O)NCc2ccc(C)cc2)c1`, the “activity change, positive = activation” value is -33.2%.
Same read-out and setting: the figure for `CCOCc1cc(CN2CCN(c3ccccc3OC)CC2)c(O)c2ncccc12` is -34.5%.
On the same count and under the same terms, the figure for `COc1cccc(NC(=O)/C(C#N)=C\c2cn(Cc3ccc(C)cc3)c3ccccc23)c1` is -35.9%; for `CCN(CCCNC(=O)CSc1cc(=O)n(CC)c2ccccc12)c1cccc(C)c1` it is -23.4%; for `CC(C)c1ccc(NC(=O)C2CCN(c3nc(-c4ccc(C(C)C)cc4)no3)CC2)cc1` it is -91.2%.
Same read-out and setting: the figure for `COc1ccccc1NC(=O)CSc1oc(-c2ccccc2)nc1S(=O)(=O)c1ccccc1` is -21.1%.
In the case of `Cc1ccc(NC(=O)C2CCCN2S(=O)(=O)c2cccc3nsnc23)cc1Cl` (centres undefined), the “activity change, positive = activation” value is -45.5%.
Same read-out and setting: in the case of `CCC(=O)N1CCc2cc(S(=O)(=O)NCCC(=O)Nc3ccc(CC)cc3)ccc21` it was -20.6%.
The same measure, in the same setting: in the case of `COc1ccc(N2CCN(C(CNC(=O)C(=O)NCc3ccc(C)cc3)c3cccnc3)CC2)cc1` (centres undefined) it was -43.7%.
For the compound `CO[C@H]1C=CC=C(C)C(=O)NC2=CC(=O)C(NCCN(C)C)=C(C[C@@H](C)C[C@H](OC)[C@@H](O)[C@@H](C)C=C(C)[C@@H]1OC(N)=O)C2=O`, the “activity change, positive = activation” value was -6.23%.
Same read-out and setting: in the case of `Cc1cc(C)c(NS(=O)(=O)c2ccc(-c3cnc(C4CC4)o3)cc2)c(C)c1` it was -43.6%; in that of `COc1ccc(C2C=C(c3ccc(Br)cc3)Nc3nnnn32)c(OC)c1` (centres undefined), 3.76%; in that of `CCOc1ccc(NCc2cccn2-c2nnc(N3CCC(C(=O)NCCc4ccc(OC)c(OC)c4)CC3)s2)cc1`, -60.3%.
Same read-out and setting: in the case of `CCOc1cc(CNC(=O)c2sc3ncnc(N(C)C4CCCCC4)c3c2C)ccc1OC` it was -26.3%; in that of `Cc1ccccc1CNC(=O)c1ccc(-c2nc(CS(=O)(=O)c3ccccc3)c(C)o2)cc1`, -41.5%; in that of `CN(C)c1ccc(C(=O)Nc2sc(Nc3ccccc3)nc2C(N)=O)cc1`, -12.3%.
Same read-out and setting: the figure for `COc1ccc2oc(=O)c(C(=O)NCCc3c(C)[nH]c4ccc(C)cc34)cc2c1` is -17.8%; for `Cc1cccc(-n2c(-c3ccco3)nc3c(cnn3-c3ccccc3C)c2=O)c1` it is -11.9%.
Turning to `O=C(Nc1ccc(F)cc1F)N1CCN(c2ccc(Cl)c(Cl)c2)CC1`, the “activity change, positive = activation” value was -42.1%.
On the same count and under the same terms, in the case of `CCOc1ccccc1CNC(=O)c1ccc(NC(=O)N2CCSc3ncccc32)cc1` it was -51.6%; in that of `O=C(NCCCN1CCN(c2ccccc2)CC1)c1ccc2nc(CCc3ccccc3)oc2c1`, -82.1%.
On to `C=Cc1ccc(Cn2c(C(=O)O)c(CNCc3ccccc3)c3ccc(C)cc32)cc1`, for which the “activity change, positive = activation” value was -49%.
On to `CC1CCN(C(=O)CN2c3ccc(Br)cc3-c3ccccc3S2(=O)=O)CC1`, for which the Potency is 2.69 µM (active).
For the compound `CCc1ccc(NC(=O)C2CCCN(S(=O)(=O)c3cccc4nsnc34)C2)cc1` (centres undefined), the “activity change, positive = activation” value is -46.5%.
As for `CCc1ccc(NC(=O)c2ccc3oc(=O)n(Cc4ccccc4)c3c2)cc1`, the “activity change, positive = activation” value is -41.5%.
Same read-out and setting: the figure for `Cc1cccc(NS(=O)(=O)c2ccc3c(c2)CCN3C(=O)C2CCC2)c1` is -85.2%.
The same measure, in the same setting: in the case of `CCOC(=O)c1cc(-c2ccc(F)cc2)n(CCC(=O)NCCc2ccc(C)cc2)c1C` it was -9.24%.
For `COc1ccc(Nc2nc(-c3ccc(C)cc3)nc3ccccc23)c(OC)c1`, the “activity change, positive = activation” value is 19%.
Consider `COc1ccccc1C(=O)Nc1nnc(SCc2cc(=O)c3ccccc3[nH]2)s1`, for which the “activity change, positive = activation” value was -43.4%.
For the compound `COc1ccc(C(=O)Nc2cccc(-c3cn4ccsc4n3)c2)c(OC)c1`, the Potency was 13.5 µM (active).
Consider `O=C(Nc1cc(Cl)cc(Cl)c1)c1ccc(F)c(S(=O)(=O)N2CCc3ccccc32)c1`, for which the “activity change, positive = activation” value was -91.7%.
Take `COc1ccc(Cl)cc1C1CC(=O)Nc2cc3c(cc21)OCCO3` (centres undefined): the “activity change, positive = activation” value was -63.7%.
Same read-out and setting: the figure for `O=C(C1CCC(CNS(=O)(=O)c2cccs2)CC1)N1CCN(c2ccc(Cl)cc2)CC1` (centres undefined) is -53.1%; for `CCc1ccc(CNC(=O)c2ccc3nc(SCc4ccc(F)cc4)n(C)c3c2)cc1` it is -30.6%.
